Screening results from PubChem.
miR122 inh = activators of miR-122 sensor in Huh7 cells; activation, % at 12.5 µM; AID 623901; 340,000 compounds, 0.14% hits; Huh7 psiCHECK-miR122 Renilla luciferase sensor, 48 h;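 active means mean activation of 30% or more, with every replicate also reaching 30%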;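 further: 0% = median of neutral control wells and 100% = median of positive control wells; higher luciferase signal means stronger suppression of miR-122 activity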
* hit, by the source's call. Shown is part of a subset that was picked to be rich in hits.

SMILES | miR122 inh
Cc1ccc(S(=O)(=O)Nc2ccc3c(c2)CC(=O)N([C@H](C)CO)C[C@H](C)[C@H](CN(C)Cc2ccc(C(=O)Nc4ccccc4N)cc2)O3)cc1 | -229
CNc1nc(NCC2CCCCC2)c2sccc2n1 | 43*
C[C@H]1CN([C@@H](C)CO)S(=O)(=O)c2ccc(-c3ccncc3)cc2O[C@H]1CN(C)Cc1ccccn1 | 3
C[C@H]1CN([C@@H](C)CO)S(=O)(=O)c2ccc(-c3cccnc3)cc2O[C@H]1CN(C)Cc1ccccn1 | 3
COc1ccc(C(=O)C2CCCN(Cc3cccn3-c3ccccn3)C2)c(OC)c1 (stereo not drawn) | 60*
COc1ccc(NS(=O)(=O)c2cccc3cccnc23)cc1Cl | -92
CN1C(=O)c2cc(NC(=O)Cc3ccccc3)ccc2OC[C@@H]2O[C@H](CC(=O)NCC3CC3)CC[C@@H]21 | -233
COc1cc(C)c(C(C)C)cc1S(=O)(=O)n1cnc(C)c1 | -152
CCOc1ccc(CCNC(=O)C2CCN(S(=O)(=O)N3CCC(C)CC3)CC2)cc1OCC | 33*
CN(C)S(=O)(=O)c1ccc(NS(=O)(=O)/C=C/c2ccccc2)cc1 | -165
C[C@@H]1CN([C@H](C)CO)C(=O)c2cc(-c3cccc(C#N)c3)cnc2O[C@@H]1CN(C)C | -8
Cc1onc(C(=O)N2CCN(C(c3ccccc3)c3ccccc3)CC2)c1[N+](=O)[O-] | 31*
C[C@@H]1CN([C@H](C)CO)S(=O)(=O)c2ccc(-c3ccccc3F)cc2O[C@H]1CN(C)S(C)(=O)=O | -19
O=C(CCCCCCC(=O)Nc1ccccc1)NO | -232
CCOc1cc(NC(=O)c2ccccn2)c(OCC)cc1NC(=O)c1ccc(Cl)cc1 | 34*
C[C@H](O)C#Cc1ccc2c(c1)O[C@@H](CN(C)C(=O)Cc1ccccn1)[C@@H](C)CN([C@H](C)CO)S2(=O)=O | 4
C/C=C/c1ccc2c(c1)O[C@H](CN(C)Cc1ccccc1F)[C@H](C)CN([C@H](C)CO)S2(=O)=O | -7
C[C@H](CO)N1C[C@H](C)[C@@H](CN(C)Cc2ccc3c(c2)OCO3)Oc2c(NC(=O)C3CC3)cccc2C1=O | -92
O=C1Nc2ccc(S(=O)(=O)NCCC3=CCCCC3)c3cccc1c23 | -117
C[C@@H]1CN([C@H](C)CO)S(=O)(=O)c2ccc(-c3ccc(C(=O)N(C)C)cc3)cc2O[C@H]1CN(C)C(=O)Cc1ccccn1 | -4
COCC(=O)N(C)C[C@H]1Oc2cc(-c3cccc(F)c3)ccc2S(=O)(=O)N([C@@H](C)CO)C[C@@H]1C | -6
C[C@@H]1CN([C@H](C)CO)C(=O)c2cc(C#Cc3ccc(F)cc3)cnc2O[C@H]1CN(C)Cc1ccccn1 | -2
C[C@@H]1CN([C@H](C)CO)C(=O)c2cc(-c3cncnc3)cnc2O[C@H]1CN(C)CC1CCOCC1 | -2
Cc1cc(C)c(S(=O)(=O)N2CCN=C2c2ccccc2)cc1C | -100
C/C=C/c1cnc2c(c1)C(=O)N([C@H](C)CO)C[C@@H](C)[C@@H](CN(C)C(=O)Nc1cccc(OC)c1)O2 | -10
SMILES | miR122 inh
CCNC(=O)C[C@@H]1CC[C@@H]2[C@@H](COc3ccc(NC(=O)c4ccccc4)cc3C(=O)N2C)O1 | 42*
C[C@@H]1CN([C@H](C)CO)C(=O)c2cc(-c3ccncc3)cnc2O[C@@H]1CN(C)C(=O)Cc1ccccn1 | -6
CCCCCOC(=O)c1[nH]c2c(c1C)C(=O)CC(c1ccco1)C2 (stereo not drawn) | -121
COc1ccc(S(=O)(=O)Nc2cc3c4c(oc3c3ccccc23)CCCC4=O)cc1 | -127
CCOc1cc(S(=O)(=O)Nc2cc(C)cc(C)c2)ccc1Cl | -118
COc1cccc(NC(=O)N(C)C[C@@H]2Oc3ncc(C#Cc4cccnc4)cc3C(=O)N([C@H](C)CO)C[C@@H]2C)c1 | 3
Cc1ccc(NC(=O)Cc2cn(C)c3ccccc23)cc1F | -321
COc1ccc(C#Cc2ccc3c(c2)O[C@H](CN(C)C(=O)NC2CCCCC2)[C@H](C)CN([C@H](C)CO)S3(=O)=O)cc1 | 14
CN1/C(=C/C=C/c2n(C)c3cc([N+](=O)[O-])c([N+](=O)[O-])cc3[n+]2C)C(C)(C)c2ccccc21 | 38*
C[C@@H]1CN([C@H](C)CO)S(=O)(=O)c2ccc(Br)cc2O[C@H]1CN(C)C(=O)c1ccc2c(c1)OCO2 | -1
COCC#Cc1ccc2c(c1)O[C@H](CN(C)Cc1cncnc1)[C@@H](C)CN([C@@H](C)CO)S2(=O)=O | -1
O=S(=O)(Nc1ccncc1)c1ccc(Cl)cc1 | -119
CO[C@H]1CN(C)C(=O)c2cc(NC(=O)C3CCOCC3)ccc2OC[C@@H](C)N(C)C[C@H]1C | -3
Cc1c(NC(=O)/C=C/c2cn(-c3ccccc3)nc2-c2ccccc2)c(=O)n(-c2ccccc2)n1C | 37*
C[C@H](CO)N1C[C@H](C)[C@H](CN(C)Cc2ccccn2)Oc2cc(-c3cncnc3)ccc2S1(=O)=O | 10
C[C@@H]1CN([C@@H](C)CO)C(=O)c2cc(-c3ccc(F)cc3)cnc2O[C@H]1CN(C)CC1CCOCC1 | 0
C[C@H](CO)N1C[C@H](C)[C@H](CN(C)C(=O)C2CCC2)Oc2cc(C#CC(C)(C)O)ccc2S1(=O)=O | -1
O=C(COc1ccc(S(=O)(=O)NC2CCCCC2)cc1)Nc1ccc2c(c1)OCCO2 | -101
C[C@@H]1CN([C@H](C)CO)C(=O)c2cc(-c3ccc(C#N)cc3)cnc2O[C@H]1CN(C)CC1CCOCC1 | 4
C/C=C/c1ccc2c(c1)O[C@@H](CN(C)C(=O)c1cccnc1)[C@@H](C)CN([C@H](C)CO)S2(=O)=O | -3
CC/C(=N\NC(=O)c1ccc2c(c1)OCO2)C12CC3CC(CC(C3)C1)C2 | -181
CC(C)CC#Cc1cnc2c(c1)C(=O)N([C@@H](C)CO)C[C@@H](C)[C@@H](CN(C)Cc1ccc(F)cc1)O2 | 7
C[C@@H]1CN([C@@H](C)CO)S(=O)(=O)c2ccc(-c3ccccc3F)cc2O[C@@H]1CN(C)S(C)(=O)=O | -10
NC(Cc1ccc(C(F)(F)F)cc1)c1csc(Nc2nncc3ccccc23)n1 (stereo not drawn) | 34*
Cc1cc(C)c(C)c(S(=O)(=O)Nc2ccc(C(=O)N3CCCC3)cc2)c1C | -135
SMILES | miR122 inh
COc1ccc(NC(=O)N(C)C[C@H]2Oc3ncc(C4=CCCC4)cc3C(=O)N([C@@H](C)CO)C[C@H]2C)cc1 | 2
CCCC(O)C#Cc1cnc2c(c1)C(=O)N([C@H](C)CO)C[C@H](C)[C@H](CN(C)C)O2 (stereo partly drawn) | 2
CNC(=O)c1nnsc1S(=O)(=O)c1ccc(Cl)cc1 | 31*
CCCNC(=O)Nc1ccc2c(c1)OC[C@@H](C)NC[C@@H](C)[C@@H](OC)CN(C)C2=O | 0
C[C@@H]1CN([C@@H](C)CO)C(=O)c2cc(/C=C/c3ccccc3)cnc2O[C@@H]1CN(C)C(=O)Cc1ccccn1 | 6
O=S(=O)(Nc1ccc(Cl)cc1)c1cccc2cccnc12 | -99
COc1ccc(NS(=O)(=O)c2cc(OC)ccc2OC)cc1 | -130
